Compound activity (PubChem)
Only some compounds are listed: those with a hit (about 12% of all), similar ones and a draw of the others.
JMJD2A Tudor: blocks the human JMJD2A Tudor domain; O75164; AlphaScreen JMJD2A-Tudor / H3K4me3 peptide binding; Potency, µM (top dose mostly 114 µM), actives largely listed as inhibitors; 390,000 tested, 4.4% active; AID 504339; further: nearly all actives have a fitted effect of over 50% in size
L3MBTL1 block: inhibitors of human L3MBTL1; AlphaScreen L3MBTL1–H3K9me1 peptide binding; Potency, µM (doses to about 57.1 µM), hits mostly inhibitors; 230,000 tested, 0.66% active; further: nearly all actives have a fitted effect of over 60% in size
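AlphaScreen proximity signal between nickel-chelate acceptor and streptavidin donor beads (final 10 ug/mL) reports binding of 50 nM L3MBTL1 to 75 nM biotin-H3 K9me1 peptide; complex incubated with compounds 30 min at room temperature; cefsulodin titration as control.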
BAZ2B block: blocks human BAZ2B | Q9UIF8 | 360,000 tested, 4.4% active | AlphaScreen BAZ2B-H3K14Ac peptide displacement | Potency, µM (doses to about 114 µM), hits mostly inhibitors; further: nearly all actives have a fitted effect of over 60% in size
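Complex of BAZ2B and biotin-H3K14Ac (50 nM apiece) forms over 30 min at RT, then faces library compounds up to 110 uM for another 30 min; AlphaScreen beads added, 20 min dark incubation, luminescence read.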
HP1b binding inh: blocks HP1-beta chromodomain binding to methylated histone tails | Potency, µM (titrated, usually from 114 µM), actives largely listed as inhibitors | 390,000 tested, 0.56% active | AlphaScreen HP1-beta / biotin-H3K9me3 peptide binding | AID 540317; further: nearly all actives have a fitted effect of over 70% in size
Target sequence (P83916 whole entry, looked up): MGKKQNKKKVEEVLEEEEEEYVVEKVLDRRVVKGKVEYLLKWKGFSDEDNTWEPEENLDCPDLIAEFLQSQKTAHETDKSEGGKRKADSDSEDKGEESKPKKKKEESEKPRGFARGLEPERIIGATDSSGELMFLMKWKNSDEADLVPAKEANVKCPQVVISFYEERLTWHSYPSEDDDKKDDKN
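Compound inhibition of the preformed complex between 50 nM HP1-beta and 50 nM biotinylated H3K9me3 peptide was read by AlphaScreen. Buffer was PBS pH 7.4 with 0.01% Tween-20. Incubations ran 30 min at room temperature, with 10 ug/mL donor/acceptor beads.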
Sfp PPTase inh: blocks B. subtilis Sfp PPTase activity; Q9F4F7; Biochemical Sfp PPTase activity, qHTS; Potency, µM, usual class: inhibitors; 310,000 tested, 3.5% active; AID 1490;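 further: the enzyme is Sfp with the accession as filed and its product quenches rhodamine fluorescence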
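After 15 min at room temperature with compound, 15 nM Sfp received 5 uM rhodamine-CoA plus 12.5 uM BHQ-2-ybbR (50 mM Hepes pH 7.6, 10 mM MgCl2). Rate came from the fluorescence difference over 30 min, ex 525/em 598 nm.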
G9a inh-1: inhibitors of human histone lysine methyltransferase G9a; Q96KQ7; G9a H3K9 monomethylation, AlphaScreen, 2 h; Potency, µM (highest dose often 102 µM), most hits filed as inhibitors; 350,000 tested, 8.8% active; AID 504332; further: nearly all actives have a fitted effect of over 75% in size
Target sequence (Q96KQ7 913-1193 limits assumed): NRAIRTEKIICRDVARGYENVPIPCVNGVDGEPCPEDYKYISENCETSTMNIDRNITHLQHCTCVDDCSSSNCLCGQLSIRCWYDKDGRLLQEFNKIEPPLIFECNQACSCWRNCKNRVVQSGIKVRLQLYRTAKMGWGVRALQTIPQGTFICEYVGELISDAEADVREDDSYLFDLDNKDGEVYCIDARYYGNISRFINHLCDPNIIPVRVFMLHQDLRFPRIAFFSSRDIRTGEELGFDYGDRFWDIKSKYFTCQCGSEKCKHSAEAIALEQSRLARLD
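AlphaScreen detection with an anti-monomethyl H3K9 antibody quantified product after a 2 h room-temperature reaction containing 500 nM biotinylated H3K9 peptide, 20 µM SAM and 20 nM enzyme, which had been preincubated 15 min with compound.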
G9a inh-2: inhibits human G9a histone lysine methyltransferase, hit confirmation | shares compounds with JMJD2A Tudor | G9a H3K9 monomethylation, AlphaScreen, 2 h | Potency, µM, most hits filed as inhibitors | 370 tested, 89% active | AID 588344; further: nearly all actives have a fitted effect of over 65% in size
RGS4 inh: confirmation of human RGS4 inhibitors; RGS4 GAP activity, Transcreener GDP fluorescence polarization; shares compounds with JMJD2A Tudor; Potency, µM, usual class: inhibitors; 25 tested, 80% active; AID 602388
Of the large screens only hits and unclear results are named; the others gave an inactive call (follow-up assays come after a bar, where shown). The call rests on the fitted dose curve; in most records, active means well fitted curve in the direction sought with a large enough effect; inconclusive means small, poorly fitted or top-dose-only effect, or another doubt; inactive means no such curve, though single readings can be large; an effect the other way counts as inactive or inconclusive.

CN(C)c1ccc(CNc2ccc3c(c2)ncn3C)cc1	JMJD2A Tudor 18µM, BAZ2B block 18µM, HP1b binding inh 20µM, G9a inh-1 inconclusive (no result: L3MBTL1 block) | G9a inh-2 10
O=C(NCc1ccccc1CN1CCCCC1)c1ccc(Cl)cc1N1CCCC1=O	JMJD2A Tudor inconclusive, G9a inh-1 1µM (no result: Sfp PPTase inh) | G9a inh-2 7.9
CCOc1nc(NCCc2ccc(OC)c(OC)c2)nc(N2CCN(c3ccc(OC)cc3)CC2)n1	G9a inh-1 inconclusive (no result: L3MBTL1 block) | G9a inh-2 2
CCOC(=O)N1CCc2c(sc(NCc3ccc(N(C)C)cc3)c2C(=O)Nc2ccc(OC)cc2)C1	JMJD2A Tudor 14µM, BAZ2B block 22µM, HP1b binding inh inconclusive, G9a inh-1 2.8µM (no result: L3MBTL1 block, Sfp PPTase inh) | G9a inh-2 3.6
CC(C)C[C@@H](CC(=O)N[C@H](CC(=O)N[C@@H]1CCNC[C@H]1C(=O)N[C@H](CC(=O)N[C@@H](CCC(=O)O)CC(=O)O)Cc1c[nH]c2ccccc12)C(C)C)NC(=O)[C@@H]1CCCC[C@H]1N	none (no result: JMJD2A Tudor, L3MBTL1 block, BAZ2B block, HP1b binding inh, G9a inh-1)
CN(C)c1ccc(NC(=O)Nc2ccc3snnc3c2)cc1	G9a inh-1 1.3µM | G9a inh-2 1.6
CCOC(=O)N1CCc2c(sc(NCc3cccc(F)c3)c2C(=O)Nc2ccc(OC)cc2OC)C1	JMJD2A Tudor inconclusive, BAZ2B block inconclusive, HP1b binding inh inconclusive, G9a inh-1 inconclusive (no result: L3MBTL1 block, Sfp PPTase inh) | G9a inh-2 2.5
COC(=O)c1[nH]c(C)c(/C(O)=C2\C(=O)C(=O)N(CCN(C)C)C2c2ccc(OC)cc2)c1C (stereo not given)	none (no result: JMJD2A Tudor, BAZ2B block, HP1b binding inh)
Cc1ccc(C(=O)Nc2c(C)nc3ccccn3c2=O)cc1C	none (no result: L3MBTL1 block, Sfp PPTase inh)
CCCCn1cnc2cc(NCc3ccc(OCC)cc3)ccc21	JMJD2A Tudor 40µM, BAZ2B block 22µM, HP1b binding inh inconclusive, G9a inh-1 2.5µM (no result: L3MBTL1 block, Sfp PPTase inh) | G9a inh-2 6.5
Fc1ccc(Cl)cc1/C=N/n1cnnc1SCc1ccccc1	none (no result: L3MBTL1 block)
COc1ccc(C(=C2C(=O)Nc3ccccc32)c2ccc(OC)cc2)cc1	none (no result: JMJD2A Tudor, L3MBTL1 block, BAZ2B block, HP1b binding inh, G9a inh-1)
CCn1nnc2cc(C(=O)Nc3cccc(Cl)c3C)ccc21	none (no result: L3MBTL1 block, Sfp PPTase inh)
Cc1cccc(C)c1OCC(O)CN1CCN(c2ccccn2)CC1 (stereo not given)	G9a inh-1 inconclusive (no result: BAZ2B block)
Cc1c(C(=O)N2CCOCC2)oc2c1-c1nn(CC(=O)NCc3cccc(Cl)c3)cc1CC2	JMJD2A Tudor inconclusive, BAZ2B block inconclusive (no result: L3MBTL1 block, Sfp PPTase inh)
OCCCCNc1cccc2ccccc12	JMJD2A Tudor inconclusive, BAZ2B block inconclusive, G9a inh-1 inconclusive (no result: L3MBTL1 block) | G9a inh-2 5.6
O=C(CN1CCN(Cc2ccccc2)CC1)N/N=C/C=C/c1ccco1	G9a inh-1 inconclusive
CN(C)c1ccc(NC(=O)c2ccc([N+](=O)[O-])cc2Cl)cc1	G9a inh-1 2µM | G9a inh-2 6.3
O=C(NC1CC(=O)N(c2ccc(F)cc2)C1)c1ccc2c(c1)OCO2 (stereo not given)	none (no result: L3MBTL1 block, Sfp PPTase inh)
Cc1cc(NS(=O)(=O)c2ccc(OCCNS(C)(=O)=O)cc2)no1	none (no result: L3MBTL1 block)
CCOC(=O)N1CCc2c(sc(NCc3cccc(F)c3)c2C(=O)Nc2ccc(OC)cc2)C1	JMJD2A Tudor 10µM, BAZ2B block 79µM, G9a inh-1 inconclusive (no result: L3MBTL1 block, Sfp PPTase inh) | G9a inh-2 2.3
CN(C)c1ccc(CNC(=O)c2cccc(NC(=O)N3CCSc4ncccc43)c2)cc1	JMJD2A Tudor inconclusive, BAZ2B block inconclusive, G9a inh-1 2.8µM (no result: L3MBTL1 block, Sfp PPTase inh) | G9a inh-2 18
CC(OC(=O)c1cccc(S(=O)(=O)N2CCOCC2)c1)C(=O)NC1CCCCC1C (stereo not given)	G9a inh-1 inconclusive (no result: Sfp PPTase inh) | G9a inh-2 35
NC(=O)c1ccc(N=C2C(=O)Nc3ccc([N+](=O)[O-])cc32)cc1	L3MBTL1 block inconclusive (no result: G9a inh-1)
CCN(CC)CCOC(=O)c1ccc(NC(=O)c2cn(-c3ccccc3)nc2-c2cccs2)cc1	Sfp PPTase inh inconclusive | RGS4 inh 21
CNC(=O)NC(=O)CSc1ccc(S(=O)(=O)N2CCOCC2)cn1	G9a inh-1 inconclusive (no result: Sfp PPTase inh) | G9a inh-2 5
COc1ccc(OC)c(-c2csc(NC(=O)COC(=O)C3CCC3)n2)c1	G9a inh-1 inconclusive (no result: Sfp PPTase inh) | G9a inh-2 10
